Compound activity from PubChem BioAssay.
NS1 function inh: qHTS Assay for Inhibitors of Influenza NS1 Protein Function | Potency, µM (top dose mostly 46.1 µM), for the others: at the top dose activity, positive = more growth | 0.4% of 270,000 active | AID 2326, 2010; calls by dose curve; further: potency means the concentration at half of the fitted maximal effect; actives are rising curves; nearly all actives have a fitted effect of over 50% in size
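OD600 was taken as the measure of yeast growth restored by compound in an NS1-expressing S. cerevisiae strain. Cells had been washed out of glucose medium and diluted 1:100 into galactose -URA medium, pH 6.0.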
Pf growth 48h: Primary qHTS for delayed death inhibitors of the malarial parasite plastid, 48 hour incubation | 5.9% of 310,000 active | P. falciparum luciferase growth in erythrocytes, 48 h | Potency, µM (highest dose often 28.7 µM), for inactives: top-dose activity change, negative = inhibition, hits mostly inhibitors; further: potency means the concentration at half of the fitted maximal effect; on the % scale 0 is the no-effect control and ±100 the full control effect
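Cell-based growth assay: transgenic P. falciparum expressing firefly luciferase, cultured in red cells within RPMI 1640 containing 0.5% w/v Albumax, 24 mM bicarbonate and gentamycin. A drop in luciferase activity indicates inhibition.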
Pf growth 96h: Primary qHTS for delayed death inhibitors of the malarial parasite plastid, 96 hour incubation | P. falciparum luciferase reporter growth, 96 h | Potency, µM (series often up to 28.7 µM), without a hit: top-dose activity change, negative = inhibition, actives largely listed as inhibitors | 6.9% of 320,000 active | AID 504834, 2011; further: potency means the concentration at half of the fitted maximal effect; on the % scale 0 is the no-effect control and ±100 the full control effect
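Delayed-death screen, second-generation endpoint: infected erythrocytes, 2% hematocrit, 0.05% parasitemia final; 96 hours at 37 C, 5% CO2; luciferase detection reagent; luminescence decrease equals reduced growth.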
Cycloheximide cs: Cycloheximide Counterscreen for Small Molecule Inhibitors of Shiga Toxin. cell reporter, cycloheximide protein synthesis inhibition counterscreen. max response, %. 12% of 300,000 active; in the data active means max response mostly above about 13%, no sharp cut-off; inactive means mostly below about 14%; further: read at 38.3 µM for the half of the compounds with a filed dose; 0% is about no effect
Shiga toxin inh: A qHTS for Small Molecule Inhibitors of Shiga Toxin | Vero cells, Shiga toxin protein synthesis inhibition reporter | inhibition, % at 38.7 µM | 9.2% of 290,000 active | AID 2315, 2010; in the data active means inhibition mostly above about 28%, no sharp cut-off; inactive means mostly below about 43%; further: 0% is about no effect
The depositor's hits bear a star; i = inactive; ? = inconclusive; . = no result shown; + = active, no number; [ ] = dose if it differs, or a comment. Most compounds without a hit are left out; they make up all but 21% or so of the library. Unless noted, the call rests on the fitted dose curve; in most records, active means well fitted inhibition curve with a large enough effect; inconclusive means small, poorly fitted or top-dose-only effect, or another doubt; inactive means no such curve, though single readings can be large or run the other way.

SMILES	NS1 function inh	Pf growth 48h	Pf growth 96h	Cycloheximide cs	Shiga toxin inh
CC(C)(C)C(=O)Nc1ccccc1C(=O)OCC(=O)c1ccc2c(c1)OCCO2	-13%	-3%	-20%	69*	78*
Cc1ccc(CN(C(=O)c2ccccc2[N+](=O)[O-])C2CCS(=O)(=O)C2)o1 (stereo unspecified)	-8%	13%	48%	-3	-6
c1ccc(-c2csc(N3CCOCC3)n2)cc1	-73%	71%	.	30*	111*
COc1ccc(C)cc1N=Nc1ccc(O)c2ncccc12	.	2.6µM*	?	-2	33
CCCC(=O)Nc1ccc(C(=O)NNC(=O)COc2ccc(Br)c(C)c2)cc1	5%	6%	.	-1	1
CN(c1ccccc1)S(=O)(=O)c1cccc(NC(=O)c2cc3ccccc3oc2=O)c1	14%	12%	?	61*	66*
O=C(O)c1ccc(C(=O)c2ccccc2)c(C(=O)O)c1	6%	.	.	.	.
C=CCn1c(NCc2ccc(OC)cc2O)nc2ccccc21	0%	?	2.9µM*	33*	23*
O=C1CCC(=O)N1CN(C(=O)c1ccco1)c1ccc(Cl)c(Cl)c1	-20%	23%	10µM*	-2	18
O=C(Nc1cccc(-c2cccc(Cl)c2)c1)C1CCN(CC2CCOC2)CC1 (stereo unspecified)	-15%	8.3µM*	23%	-4	-5
O=C(c1cccs1)c1coc2ccc(O)c(CN(CCO)CCO)c12	4%	.	2.1µM*	17*	63*
CCc1ccc(Nc2cc(C(=O)NCCCN3CCOCC3)c3ccccc3n2)cc1	-7%	.	5.2µM*	-2	-8
Cc1cc(C)nc(SCC2COc3ccccc3O2)n1 (stereo unspecified)	-68%	41%	87%	24	79*
NC(N)=NCCCC(NC(=O)c1ccccc1)C(=O)Nc1ccc([N+](=O)[O-])cc1 (stereo unspecified)	.	?	9.3µM*	.	.
O=S(=O)(CC(O)CS(=O)(=O)c1ccc(Cl)cc1)c1ccccc1 (stereo unspecified)	3%	5%	2%	-3	-7
O=C(CSc1nc2ccc(Cl)cc2[nH]1)N1CCN(C(=O)c2ccco2)CC1	2%	1%	?	-2	-1
CN=C1SC(C(=O)Nc2ccccc2Cl)CC(=O)N1c1ccc(OC(F)(F)Cl)cc1 (stereo unspecified)	.	10µM*	0%	-2	-16
COc1cccc(N2CCN(C(=O)CCCCCNc3nc(=S)[nH]c4ccccc34)CC2)c1	7%	-10%	14%	-5	-16
CCc1cc(-c2n[nH]c(C)c2-c2nc(C)cs2)c(O)cc1OC	-11%	?	-17%	1	3
COc1ccc(NC(=O)NC23CC4CC(CC(C4)C2)C3)cc1OC	21%	?	?	9	-2
CNC(=O)OC(C)CNS(=O)(=O)c1ccc(C)cc1 (stereo unspecified)	6%	11%	12µM*	-2	2
NC(=O)C1CCN(c2nc(-c3cc4ccccc4o3)cs2)CC1	.	?	2%	.	.
CCC(=O)Nc1ccc(-c2nnc(SCC(=O)Nc3nccs3)n2C)cc1	-7%	-10%	1%[5.75 µM]	15	15
Cc1ccc(C(=O)Nc2ccccc2)cc1S(=O)(=O)N1CCN(C)CC1	-3%	?	?	2	3
Cc1cc([N+](=O)[O-])nn1CCCC(=O)Nc1cccc(Cl)c1Cl	.	3%	14%	0	24
SMILES	NS1 function inh	Pf growth 48h	Pf growth 96h	Cycloheximide cs	Shiga toxin inh
CC(NC(=O)CCN1N=C(c2ccccc2)CCC1=O)c1ccc2c(c1)OCCO2 (stereo unspecified)	.	0%	19%	6	-6
COc1ccc(Cn2ccnc2SCC(=O)Nc2nnc(C)s2)cc1	2%	?	?	-4	-16
COc1cccc(C(C(=O)NC2CCCC2)N(Cc2ccccc2OC)C(=O)c2ccco2)c1 (stereo unspecified)	-3%	?	19%	-3	-2
N=c1c2c(-c3ccccc3)c(-c3ccccc3)n(Cc3ccco3)c2ncn1CCCN1CCOCC1	.	?	18%	-5	16
O=C(NCCc1ccc(F)cc1)c1cccs1	-20%	143%	?	26*	91*
COc1cc(C(=O)O[C@@H]2CC3CC[C@]2(C)C3(C)C)ccc1O	.	.	.	23	29*
O=C(c1ccc([N+](=O)[O-])o1)N1CCc2ccccc2C1	-79%	?	5.2µM*	-3	-7
Cc1onc(-c2ccccc2)c1C(=O)N1CCC(C)CC1	-3%	-4%	i	-2	-3
CCCCCCn1ccc(=N)cc1	-20%	3.3µM*	0.47µM*	7	-9
CCCCNCC(O)(c1ccc(Cl)cc1)c1ccc(Cl)cc1	.	13µM*	2.3µM*	29	29
COc1ccc2nc(C)c(C(N)=O)cc2c1	-1%	16%	27%	-1	-4
C=CCOC(=O)C1=C[C@@H](c2ccccc2)[C@H](CCCO)[C@@H](OCC)O1	2%	3%	11%	-3	-11
Cc1ccc(Nc2n[nH]c(C)c2[N+](=O)[O-])cc1	-14%	232%	203%	29*	43*
Cc1cccc(NC(=O)CCC2CCN(C(=O)C3CC=CCC3)CC2)c1 (stereo unspecified)	-6%	-10%	-11%	1	-10
COc1cccc(C2=N/C(=C\N(C)C)C(=O)O2)c1	-15%	87%	?	34*	94
O=C(CC1COc2ccccc2O1)NC1CCCCC1 (stereo unspecified)	-10%	36%	2%	10	24
O=S(=O)(NCc1ccccn1)c1ccc(Cl)s1	2%	-7%	-10%	1	-5
O=C(NCCN1CCOCC1)c1cccc(S(=O)(=O)N(Cc2ccccc2)c2ccccc2)c1	.	0%	-2%	.	.
CCOc1ccc2[nH]cc(C(=O)O)c(=O)c2c1	-2%	8%	.	1	11
Cc1onc(-c2ccccc2)c1C(=O)N1CCC(CO)(Cc2ccccc2)CC1	-13%	-11%	-2%	15	-1
N#CC1=C(N)Oc2ccc3ccc(O)cc3c2C1c1cccnc1 (stereo unspecified)	-1%	1.3µM*	?	-1	-10
COc1ccc(N(CC(=O)NCCc2cccc(C)c2)S(=O)(=O)c2c(C)noc2C)cc1	9%	?	2.6µM*	4	-15
Cc1ccc(-c2cc(-c3cccc(F)c3)n[nH]2)c(O)c1	-86%	?	.	31*	76*
Cc1cc(NC(=O)C(C)Sc2nc(-c3ccccc3)cc(=O)[nH]2)no1 (stereo unspecified)	10%	13%	?	-6	-13
COc1ccc(C2(CNC(=O)/C=C\c3ccco3)CCCC2)cc1OC	2%	12µM*	?	11	13
Cc1nnc(SCC(=O)Nc2nc(-c3ccc(F)cc3)cs2)[nH]c1=O	1%	24%	-11%	21*	45
O=C(NC1CCN(C(=O)N2c3ccccc3Sc3ccccc32)CC1)c1ccco1	-56%	1.7µM*	?	-3	-9
O=C(CNC(=O)c1cccc(Br)c1)NCCc1nc2ccccc2[nH]1	-4%	.	-30%	2	-12
